These results are taken from PubChem BioAssay (EPA / NIEHS).

Records with an inconclusive call do not appear. The source holds several records for some structures; these can differ, active in one and inactive in another. Activity calls are given as the source filed them. How the source made its calls: active means hit-call score of the fitted dose curve at least 0.9, where 1 is the maximum; inconclusive means response in the unintended direction; inactive means score below 0.9.

Test [1] in a line: ACEA_ER_AUC_viability: ACEA Biosciences xCELLigence Real-Time Cell Analysis on Estrogen Receptor Agonism for Viability (AID 2283782).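 Further: hit means loss of impedance signal meaning reduced cell growth or viability.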 In short, it runs like this: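 Read-out: real-time electrical impedance (RT-CES) area under curve, loss of signal taken as reduced viability, normalized to DMSO baseline. T-47D cells, charcoal-stripped serum medium, compounds up to 100 uM final, continuous exposure, 80 h.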

In test [2] the target is AR (gene 367) (UniProt P10275). Nature of the test: ACEA_AR_agonist_80hr: ACEA Biosciences xCELLigence Real-Time Cell Analysis on Androgen Receptor Agonism for Proliferation (AID 2283783).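 Further: hits increase impedance growth signal above DMSO baseline.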 In short, it runs like this: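 Impedance (RT-CES) growth signal at 80 h post-dose; 22Rv1 cells, 8-pt 1:4 series, top 100 uM final, DMSO ≤0.5%; duplicate plates; gain-of-signal fit relative to DMSO baseline.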
Chain of AR (gene 367) (P10275 whole entry, looked up): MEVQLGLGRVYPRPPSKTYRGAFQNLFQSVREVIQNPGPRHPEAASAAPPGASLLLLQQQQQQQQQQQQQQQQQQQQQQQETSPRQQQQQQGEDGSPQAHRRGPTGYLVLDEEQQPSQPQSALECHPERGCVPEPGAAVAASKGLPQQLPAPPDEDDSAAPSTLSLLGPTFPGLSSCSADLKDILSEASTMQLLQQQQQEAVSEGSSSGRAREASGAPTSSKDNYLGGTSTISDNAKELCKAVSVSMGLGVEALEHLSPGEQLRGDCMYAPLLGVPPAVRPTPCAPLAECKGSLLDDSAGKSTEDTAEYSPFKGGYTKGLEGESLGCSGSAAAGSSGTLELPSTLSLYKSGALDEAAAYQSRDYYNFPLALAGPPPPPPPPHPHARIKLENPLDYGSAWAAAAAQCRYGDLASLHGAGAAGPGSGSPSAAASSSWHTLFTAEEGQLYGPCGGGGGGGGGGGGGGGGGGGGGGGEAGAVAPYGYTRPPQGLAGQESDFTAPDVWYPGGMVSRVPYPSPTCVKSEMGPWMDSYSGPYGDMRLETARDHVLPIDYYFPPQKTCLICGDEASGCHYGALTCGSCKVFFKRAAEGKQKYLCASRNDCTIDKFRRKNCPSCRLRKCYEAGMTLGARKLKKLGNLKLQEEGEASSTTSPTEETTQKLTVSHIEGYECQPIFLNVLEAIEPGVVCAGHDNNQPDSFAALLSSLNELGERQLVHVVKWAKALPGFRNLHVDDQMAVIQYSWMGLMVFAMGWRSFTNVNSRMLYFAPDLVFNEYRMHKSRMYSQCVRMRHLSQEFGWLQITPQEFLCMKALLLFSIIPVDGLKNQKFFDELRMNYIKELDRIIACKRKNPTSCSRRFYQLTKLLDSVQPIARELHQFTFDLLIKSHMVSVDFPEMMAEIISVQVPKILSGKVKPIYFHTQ

Test [3] deals with AR (gene 367) (UniProt P10275). The test is described as follows: ACEA_AR_antagonist_80hr: ACEA Biosciences xCELLigence Real-Time Cell Analysis on Androgen Receptor Antagonism for Proliferation (AID 2283787).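 Further: 22Rv1 human prostate cancer cells with growth followed by electrical impedance; hits lower the impedance growth signal relative to DMSO.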 In short, it runs like this: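 Measures real-time proliferation of 22Rv1 prostate cancer cells by electrode impedance at 80 hours after dosing. Test articles ran at eight concentrations (1:4 steps, top 100 uM final) in biological duplicate.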

Test [4] deals with chicken Estrogen Receptor (ESR1), ESR1 (gene 396099) (UniProt P06212). Nature of the test: ATG_chERa_XSP1: Attagene TRANS-FACTORIAL Multi-Species (XSP1) HepG2 Assay for chicken Estrogen Receptor (ESR1) (AID 2283779). In short, it runs like this:
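Read-out: fluorescent reporter mRNA fragments resolved by capillary electrophoresis after RT-PCR and HpaI digestion. Transfected HepG2 cells carried chimeric NR-Gal4 constructs, were dosed 24 h with 3 nM 6-alpha-fluorotestosterone added, and activity was fitted upward relative to DMSO.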

Test [5] addresses Estrogen receptor (Homo sapiens) (UniProt P03372). The test is described as follows: ATG_hERa_XSP1: Attagene TRANS-FACTORIAL Multi-Species (XSP1) HepG2 Assay for human Estrogen Receptor (ESR1) (AID 2283780). In short, it runs like this: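 Reporter transcripts from multiplexed GAL4-UAS units driven by NR-Gal4 chimeras in transiently transfected HepG2 were measured by RT-PCR with capillary electrophoresis 24 h post-dose, with 3 nM 6-alpha-fluorotestosterone present; gain-of-signal relative to DMSO.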

Test [6] concerns turtle Estrogen Receptor (ESR1), gene 101933533. Nature of the test: ATG_trERa_XSP1: Attagene TRANS-FACTORIAL Multi-Species (XSP1) HepG2 Assay for turtle Estrogen Receptor (ESR1) (AID 2283781). In short, it runs like this: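 Transfect HepG2 with reporter units → dose chemical 24 h (medium has 3 nM 6-alpha-fluorotestosterone) → isolate RNA, RT-PCR → FAM primer extension, HpaI digest → capillary electrophoresis; gain of signal vs DMSO.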

The target in test [7] is Estrogen receptor beta (Homo sapiens) (UniProt Q92731). Nature of the test: ATG_hERb_XSP1: Attagene TRANS-FACTORIAL Multi-Species (XSP1) HepG2 Assay for human Estrogen Receptor (ESR2) (AID 2283788). In short, it runs like this: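 Transient MRTU transfection of HepG2; ERβ–GAL4 TRANS format; 24 h dosing; 3 nM 6α-fluorotestosterone co-added; RNA → RT-PCR → 6-FAM primer extension → CE; activity vs DMSO.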
Chain of Estrogen receptor beta (Homo sapiens) (Q92731 whole entry, looked up, the tested form may be a part): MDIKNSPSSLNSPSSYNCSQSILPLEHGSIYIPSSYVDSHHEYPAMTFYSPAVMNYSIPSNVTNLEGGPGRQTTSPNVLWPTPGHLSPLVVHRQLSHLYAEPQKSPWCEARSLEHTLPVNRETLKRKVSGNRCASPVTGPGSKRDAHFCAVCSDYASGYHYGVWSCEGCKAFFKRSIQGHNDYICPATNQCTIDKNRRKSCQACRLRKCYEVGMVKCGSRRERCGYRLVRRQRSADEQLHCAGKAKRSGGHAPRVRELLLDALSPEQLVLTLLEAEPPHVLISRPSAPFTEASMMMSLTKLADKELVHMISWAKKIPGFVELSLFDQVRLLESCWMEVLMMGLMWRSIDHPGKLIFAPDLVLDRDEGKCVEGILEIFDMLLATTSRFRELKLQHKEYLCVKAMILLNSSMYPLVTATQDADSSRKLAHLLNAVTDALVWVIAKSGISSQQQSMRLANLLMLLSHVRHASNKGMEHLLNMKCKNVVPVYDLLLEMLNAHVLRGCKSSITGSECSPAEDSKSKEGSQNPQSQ

Test [8] is described as follows: ATG_M_19_XSP1: Attagene TRANS-FACTORIAL Multi-Species (XSP1) HepG2 Assay for M19 Transcription Factor (Internal Marker) (AID 2283798). In short, it runs like this:
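Readout is reporter mRNA induction quantified via RT-PCR, 6-FAM labeling, HpaI digestion and capillary electrophoresis, fitted in the positive direction versus DMSO baseline. Transfected HepG2 cells exposed 24 h, medium including 3 nM 6-alpha-fluorotestosterone.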

Test [9] concerns zebrafish Peroxisome Proliferator-activated Receptor gamma (PPARg), gene 557037. The test is described as follows: ATG_zfPPARg_XSP1: Attagene TRANS-FACTORIAL Multi-Species (XSP1) HepG2 Assay for zebrafish Peroxisome Proliferator-activated Receptor gamma (PPARg) (AID 2283801). In short, it runs like this:
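Trans-activation readout of chimeric zebrafish PPARg–GAL4 in transiently transfected human HepG2 cells, 24 h chemical exposure (medium includes 3 nM 6-alpha-fluorotestosterone). Reporter transcripts measured by RT-PCR and capillary electrophoresis, fitted as gain over DMSO.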

Test [10] has as its target Nuclear receptor subfamily 1 group I member 2 (Mus musculus) (UniProt O54915). Nature of the test: ATG_mPXR_XSP1: Attagene TRANS-FACTORIAL Multi-Species (XSP1) HepG2 Assay for mouse Pregnane X Receptor (PXR) (AID 2283803). In short, it runs like this: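 Transiently transfected HepG2 cells expressing a receptor-Gal4 chimera drive a GAL4-UAS reporter; 3 nM 6-alpha-fluorotestosterone included. Reporter mRNA read 24 h post-dose by RT-PCR and capillary electrophoresis; gain of signal relative to DMSO.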

Chain of Nuclear receptor subfamily 1 group I member 2 (Mus musculus) (O54915 whole entry, looked up, the tested form may be a part): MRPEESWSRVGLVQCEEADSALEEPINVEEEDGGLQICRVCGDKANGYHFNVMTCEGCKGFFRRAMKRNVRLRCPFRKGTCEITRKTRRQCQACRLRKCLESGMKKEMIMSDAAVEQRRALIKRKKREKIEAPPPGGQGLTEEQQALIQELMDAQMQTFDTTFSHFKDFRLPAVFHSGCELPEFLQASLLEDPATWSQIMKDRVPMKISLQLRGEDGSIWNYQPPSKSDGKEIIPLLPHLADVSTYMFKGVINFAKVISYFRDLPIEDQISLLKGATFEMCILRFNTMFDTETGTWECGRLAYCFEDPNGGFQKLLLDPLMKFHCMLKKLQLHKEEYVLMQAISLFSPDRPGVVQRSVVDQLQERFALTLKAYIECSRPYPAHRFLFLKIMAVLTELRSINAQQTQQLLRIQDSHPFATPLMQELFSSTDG
Chain of chicken Estrogen Receptor (ESR1), ESR1 (gene 396099) (P06212 whole entry, looked up, the tested form may be a part): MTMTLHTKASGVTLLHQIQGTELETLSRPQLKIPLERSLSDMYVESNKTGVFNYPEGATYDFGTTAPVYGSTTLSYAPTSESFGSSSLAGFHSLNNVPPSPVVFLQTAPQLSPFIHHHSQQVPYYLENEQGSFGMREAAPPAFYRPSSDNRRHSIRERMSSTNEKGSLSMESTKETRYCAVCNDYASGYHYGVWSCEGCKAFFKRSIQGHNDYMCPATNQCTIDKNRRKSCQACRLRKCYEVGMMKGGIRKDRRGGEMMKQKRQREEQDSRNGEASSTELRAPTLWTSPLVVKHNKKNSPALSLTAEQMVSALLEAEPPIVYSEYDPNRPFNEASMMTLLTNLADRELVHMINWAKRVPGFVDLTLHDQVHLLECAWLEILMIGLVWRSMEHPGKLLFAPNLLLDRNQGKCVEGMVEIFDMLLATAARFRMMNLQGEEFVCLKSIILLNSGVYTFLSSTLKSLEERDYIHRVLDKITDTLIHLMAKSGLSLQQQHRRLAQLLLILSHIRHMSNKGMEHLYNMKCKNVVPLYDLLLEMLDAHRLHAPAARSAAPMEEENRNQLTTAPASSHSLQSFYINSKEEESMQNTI
Chain of Estrogen receptor (Homo sapiens) (P03372 whole entry, looked up, the tested form may be a part): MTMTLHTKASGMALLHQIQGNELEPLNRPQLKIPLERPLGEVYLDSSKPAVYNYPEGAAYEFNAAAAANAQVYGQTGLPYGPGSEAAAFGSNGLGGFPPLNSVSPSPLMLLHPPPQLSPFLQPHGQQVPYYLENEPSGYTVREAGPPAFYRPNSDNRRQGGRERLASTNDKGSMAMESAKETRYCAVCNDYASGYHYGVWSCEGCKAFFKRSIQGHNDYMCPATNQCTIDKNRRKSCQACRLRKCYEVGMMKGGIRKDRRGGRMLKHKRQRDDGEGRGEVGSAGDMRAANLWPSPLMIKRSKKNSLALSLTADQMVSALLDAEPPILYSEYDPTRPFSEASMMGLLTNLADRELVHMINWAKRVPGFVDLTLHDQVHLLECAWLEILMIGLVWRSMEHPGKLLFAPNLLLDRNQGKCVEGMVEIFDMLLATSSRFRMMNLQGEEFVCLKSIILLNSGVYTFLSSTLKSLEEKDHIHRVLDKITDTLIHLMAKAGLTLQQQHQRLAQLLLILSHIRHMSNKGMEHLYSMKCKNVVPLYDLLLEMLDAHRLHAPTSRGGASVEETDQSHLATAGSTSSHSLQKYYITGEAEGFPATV

As for `C=CC(=O)OCC(F)(F)C(F)(F)C(F)(F)C(F)(F)C(F)(F)C(F)(F)C(F)(F)F`, the call in [1] was inactive. Still for that read-out and setting: to `O=S(=O)(O)c1ccc2ccccc2c1` belongs “inactive”; to `COC(=O)C1CCC(C(=O)OC)CC1` (stereo not drawn), “inactive”. Same read-out and setting: to `FC(F)(F)C(F)(F)C(F)(F)C(F)(F)C(F)(F)C(F)(F)C(F)(F)C(F)(F)CCS` belongs “inactive”. The AC50 is the concentration at which the activity in the assay is half-maximal. With `Nc1ccc(S(=O)(=O)Nc2nccs2)cc1`, in test [1], the half-maximal activity concentration (AC50) is 26 µM (active) and the call was inactive. Turning to `Cc1ccc(S(=O)(=O)NCl)cc1`, in [1], the call was inactive.

For the compound `CCCCOCCOCCOC(=O)CCCCC(=O)OCCOCCOCCCC`, in test [1], the compound was classed as inactive. In the case of `CO[Si](OC)(c1ccccc1)c1ccccc1`, in test [1], the concentration at half-maximal activity (AC50) was 79.9 µM (active). With `OCC(F)(F)C(F)(F)C(F)(F)F`, in [1], the result was inactive. Same read-out and setting: to `CS(C)(=O)=O` belongs “inactive”. Regarding `[Co]`, the outcome in test [1] was inactive.

`O[Si](c1ccccc1)(c1ccccc1)c1ccccc1`: the half-maximal activity concentration (AC50) in test [1] was 196 µM (active). As to `CNC(=S)NC`, the result with AR (gene 367) [2] and with AR (gene 367) [3] was inactive. As for `CN(C)Cc1ccccc1O`, the compound was classed as inactive in the test with AR (gene 367) [2] and in the test with AR (gene 367) [3]. For the compound `CCCCCCOC(=O)c1ccccc1O`, the call (in [1]; in the test with AR (gene 367) [3]) was inactive.

`CCc1c(Br)c(Br)c(Br)c(Br)c1Br`: the compound was classed as inactive in test [1]. As for `CC(C)(C)C(=O)CC(=O)C(F)(F)C(F)(F)C(F)(F)F`, the result in test [1] was inactive. Same read-out and setting: under `FC(F)(F)C(F)(F)C(F)(F)C(F)(F)C(F)(F)C(F)(F)CC1CO1` (stereo not drawn) stands “inactive”; under `O=C(O)C(F)(OC(F)(F)C(F)(OC(F)(F)C(F)(F)C(F)(F)F)C(F)(F)F)C(F)(F)F` (stereo not drawn), “inactive”. Regarding `CCCCCCCCCCCCCCCC[N+](C)(C)Cc1ccccc1`, in [1], the AC50 was 3.4 µM (active). Still for that read-out and setting: to `CC(C)c1ccccc1N` belongs 50 µM (active). For `C(=C(c1ccccc1)c1ccccc1)c1ccccc1`, the AC50 in test [4] is 0.198 µM (active); in [5], 0.0336 µM (active); in test [6], 0.0208 µM (active); in test [7] it was 0.017 µM (active). Further, the compound was classed as inactive in [8], in [9] and in test [10]. Turning to `O=C(O)C(F)(F)C(F)(F)C(F)(F)C(F)(F)C(F)(F)C(F)(F)C(F)(F)C(F)(F)Cl`, the concentration at half-maximal activity (AC50) in [1] is 119 µM (active). For `Cc1ccc(S(=O)(=O)OCC(F)(F)C(F)(F)C(F)(F)C(F)(F)C(F)(F)C(F)F)cc1`, the concentration at half-maximal activity (AC50) in [1] was 0.00308 µM (active). For `CCCCCCC(C)OC(=O)CCCCC(=O)OC(C)CCCCCC` (stereo not drawn), the result with AR (gene 367) [2] and in the test with AR (gene 367) [3] was inactive.

For the compound `CCCCCCCOC(=O)c1ccccc1C(=O)OCCCCCCC`, in test [1], the call was inactive. On the same count and under the same terms, under `C=CC(F)(F)C(F)(F)C(F)(F)C(F)(F)C(F)(F)C(F)(F)C(F)(F)C(F)(F)C=C` stands “inactive”; under `O=C(O)C(F)(F)C(F)(F)C(F)(F)F`, “inactive”. Still for that read-out and setting: to `CC(C)OC(=O)c1ccccc1C(=O)OC(C)C` belongs “inactive”; to `FC(F)(F)C(F)(F)C(F)(F)C(F)(F)C(F)(F)C(F)(F)CCS`, “inactive”; to `C1COCCN1`, “inactive”. Regarding `CCCCC(CC)COP(=O)(O)OCC(CC)CCCC` (stereo not drawn), the half-maximal activity concentration (AC50) in [1] is 79.2 µM (active).
